{"source": "PubChem BioAssay (NCI)", "note": "About 83,000 compounds went through this panel and 20% of them were active in at least one assay; those are over-represented in the sample as a whole.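 Cell lines were cultured in 96-well plates, exposed to a single compound concentration, and assessed for percent growth 48 hours later.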 Values without a mark were called inactive. Active and inactive are the calls of the source. The calls were made as follows: active = growth percent below 10; inactive = the rest."}
{"test_system": "MDA-MB-468 breast", "experiment": "NCI-60 one-dose screen, 48 h (100 = growth as untreated, 0 = no growth, -100 = all killed)", "settings": "10 µM unless noted"}
{"smiles": "CCOc1ccccc1C(=O)OCC(=O)Nc1cccc(S(=O)(=O)N(C)C)c1", "growth": "84.7%"}
{"smiles": "O=C1C2=C(CCN(Cc3ccccc3)C2)N2CCN=C2N1Cc1ccc(C(F)(F)F)cc1", "growth": "8.96% (active)"}
{"smiles": "O=C(N/N=C\\c1ccc(Cl)cc1)c1ccc2nc(-c3ccc(Br)cc3)[nH]c2c1", "growth": "-34.9% (active)"}
{"smiles": "CCOC(=O)c1cc(C(=O)c2ccc(OC)c(OC)c2)n2c1ccc1ccccc12", "growth": "97%"}
{"smiles": "CC1Cc2c(ncn3c(-c4ccc(F)cc4)nnc23)N(C)c2ccccc21", "note": "(stereo not given)", "growth": "66%"}
{"smiles": "CCOC(=O)/C=C\\C(=O)NC(N)=O", "growth": "88.6%"}
{"smiles": "Cc1cc(Cl)cc(Cc2cc(Cl)cc(C)c2O)c1O", "growth": "50.2%"}
{"smiles": "C#C[C@]1(O)CC[C@H]2[C@@H]3CC=C4c5nc(Nc6ccccc6[N+](=O)[O-])sc5CC[C@]4(C)[C@H]3CC[C@@]21C", "growth": "70.7%"}
{"smiles": "NS(=O)(=O)c1ccc(Nc2nc(N/N=C/c3c[nH]c4ccccc34)nc(Nc3ccccc3)n2)cc1", "growth": "52.7%"}
{"smiles": "Brc1ccsc1Br", "growth": "103%"}
{"smiles": "COC(=O)c1cc(-c2ccc(C)cc2)n(C(=O)CSc2nc3sc(C(N)=O)c(C)c3c(=O)n2Cc2ccccc2)n1", "growth": "107%"}
{"smiles": "C=CCCC(=O)N1C=CC(=O)[C@H](O)[C@@H]1/C=C/c1ccccc1", "growth": "4.99% [100 µM] (active)"}
{"smiles": "COc1cc2cc(Oc3ccc(NC(=O)c4cccc(C(F)(F)F)c4)cc3)c(C)nc2cc1OCCN(C)C", "growth": "81.5%"}
{"smiles": "O=C(C1=Cc2cc3ccccc3n2Cc2cnnn21)c1ccc(F)cc1", "growth": "99.4%"}
{"smiles": "C[n+]1cccc(NC(=O)c2ccc3ccc4ccc(C(=O)Nc5ccc[n+](C)c5)nc4c3n2)c1", "growth": "-15.9% (active)"}
{"smiles": "COc1cc(Nc2ccnc(N3CCN(c4ccnc5cc(Cl)ccc45)CC3)n2)cc(OC)c1", "growth": "-0.859% (active)"}
{"smiles": "Cc1n(Cc2ccc3ccccc3n2)cc[n+]1Cc1ccc2ccccc2c1", "growth": "-23.5% (active)"}
{"smiles": "CC(=O)O.CC(=O)O.O.[Fe]", "growth": "100%"}
{"smiles": "CSc1nc(=O)n(Cc2ccc(F)cc2)c(=O)n1Cc1ccc(C)cc1", "growth": "112%"}
{"smiles": "O=C(Nc1ccc(-c2nc3ccc(NC(=O)c4ccc(Cl)cc4)cc3[nH]2)cc1)c1ccc(Cl)cc1", "growth": "-10.8% (active)"}
{"smiles": "CN1CCN(Cc2ccc(NC(=O)c3cccc(C#Cc4c(N)ncc5ccc(F)cc45)c3)cc2C(F)(F)F)CC1", "growth": "-61.7% (active)"}
{"smiles": "CC[C@H]1CCC/C=C/[C@@H]2C[C@H](O)C[C@H]2[C@H](O)/C=C/C(=O)O1", "growth": "-51.5% (active)"}
{"smiles": "O=C1C(c2ccccc2)C2C=CC(C2)N1O", "note": "(stereo not given)", "growth": "98.9%"}
{"smiles": "O=C(/C=C(/C=C/c1coc2ccccc12)OB(F)F)/C=C/c1coc2ccccc12", "growth": "112%"}
{"smiles": "CCOc1nc(-c2ccccc2)cc2c(O)c(C(=O)NN)[nH]c(=O)c12", "growth": "110%"}
{"smiles": "NC(=O)[C@@H]1Cc2ccccc2CN1C(=O)c1ccc2c(c1)Cc1ccccc1-2", "growth": "71.4%"}
{"smiles": "CC/C=C/[C@@H]1C=C[C@@H]2CCC[C@H]2[C@@H]1CC[C@H](O)[C@H](C)N", "growth": "-76.6% (active)"}
{"smiles": "O=C1/C(=C/c2cccc(Br)c2)COc2ccc(O)cc21", "growth": "53.1%"}
{"smiles": "CSc1nc(Nc2cccc(NC(=O)CCl)c2)c(C#N)c(-c2cccc([N+](=O)[O-])c2)n1", "growth": "-10.8% (active)"}
{"smiles": "Cc1cccc([N+](=O)[O-])c1I", "growth": "104%"}
{"smiles": "O=c1cc(C(F)(F)F)[nH]c(=S)[nH]1", "growth": "110%"}
{"smiles": "CCOC(=O)c1c(Nc2ccccc2)nn2c(-c3ccc(OC)cc3)ccnc12", "growth": "91.1%"}
{"smiles": "CC(=O)c1c(/C=C/c2ccc(C)cc2)c2ccccc2[nH]c1=O", "growth": "110%"}
{"smiles": "CN(C)c1ccc(-c2ccc(-c3ccc(C(=N)N)cn3)o2)cc1", "growth": "-64.4% (active)"}
{"smiles": "O=C(Nc1cccc(-n2ccc3c(NC(=O)c4ccccc4)nccc32)c1)Nc1cc(C(F)(F)F)cc(C(F)(F)F)c1", "growth": "7.42% (active)"}
{"smiles": "Cn1cc(-c2csc(-c3ccc(Cl)cc3)n2)c2cccnc21", "growth": "-69.1% [100 µM] (active)"}
{"smiles": "COc1cc(NCC(=O)Nc2cc(Nc3ccc(C)cc3)ncn2)c(Cl)c(OC)c1Cl", "growth": "105%"}
{"smiles": "COc1ccc(C(O)(CCC(C)C)C(CN2CCOCC2)c2ccc(Cl)cc2)cc1", "note": "(stereo not given)", "growth": "80.6%"}
{"smiles": "Cc1ccc(/C=C/C(=O)Nc2ncc(Cc3ccc(F)cc3)s2)o1", "growth": "34%"}
{"smiles": "OCc1cnccc1NC12CC3CC(CC(C3)C1)C2", "growth": "99.2%"}
